Bioassay records from PubChem BioAssay.
SENP6 inh – SENP6 protease inhibition; Q9GZR1; Recombinant SENP6 catalytic domain, aminoluciferin luminescence; inhibition, % at 10 µM; 330,000 tested, 1.8% active; AID 2599;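 active = inhibition above about 50% at the single tested dose, limit read from the data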
SENP8 block-1 – SENP8 protease inhibition. Q96LD8. purified SENP8, Z-RLRGG-aminoluciferin cleavage, luminescence. inhibition, % at 10 µM. 330,000 tested, 1.2% active. AID 2540; in the data active = inhibition above about 50%
Target sequence (Q96LD8 whole entry, looked up): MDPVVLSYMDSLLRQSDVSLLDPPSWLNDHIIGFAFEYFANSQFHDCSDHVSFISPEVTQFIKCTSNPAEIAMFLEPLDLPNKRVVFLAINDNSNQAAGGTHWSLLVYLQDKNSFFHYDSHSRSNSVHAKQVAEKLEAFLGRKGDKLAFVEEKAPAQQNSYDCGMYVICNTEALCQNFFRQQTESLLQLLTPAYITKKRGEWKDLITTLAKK
SENP8 block-2 – SENP8 (human) protease inhibition; recombinant SENP8, Nedd8 substrate fluorescence; Q96LD8; inhibition, % at 20 µM; 360,000 tested, 0.64% active; in the data active = inhibition mostly above about 40%, no sharp cut-off; inactive = mostly below about 27%
SENP7 block – blocks the human protease SENP7. recombinant SENP7, Z-RLRGG-aminoluciferin luminescence, 40 min. inhibition, % at 5 µM. 330,000 tested, 1.5% active. AID 434973;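 active = inhibition above about 50% at the single test dose, limit read from the data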
PPC-1+TRAIL kill – PPC-1 cancer cell killing with TRAIL present; PPC-1 cells + TRAIL, ATPLite viability luminescence; cell killing (% activity), % at 4 µM or 5 µM; 220,000 tested, 0.41% active; AID 1443;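 active = cell killing above 50% in the first pass at 4 µM, then a duplicate retest at 5 µM averaging 50% or more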
TRAIL sens C8 – caspase-8 TRAIL sensitization. NB7+C8 cells + TRAIL, ATPlite viability luminescence. inhibition (viability loss, TRAIL sensitization), % at 10 µM. 360,000 tested, 1% active;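 active = compounds causing at least 50% loss of cell viability in the single-dose screen, relative to plate controls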
SENP8 confirm – human SENP8 inhibition, confirmed; shares compounds with SENP7 block; Recombinant SENP8, Z-RLRGG-aminoluciferin luminescence, 60 min; inhibition, % at 12.5 µM; 6,200 tested, 40% active; AID 488912;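 active = mean inhibition across replicates above about 50%, limit read from the data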
SENP6 confirm – confirmation of human SENP6 protease inhibitors; shares compounds with SENP7 block; recombinant SENP6, Z-RLRGG-aminoluciferin luminescence; inhibition, % at 12.5 µM; 6,200 tested, 58% active
SENP7 conf – confirmation of human SENP7 protease inhibitors; shares compounds with SENP7 block; recombinant SENP7, Z-RLRGG-aminoluciferin luminescence, 40 min; inhibition, % at 12.5 µM; 6,200 tested, 69% active; AID 488917
Casp3 SENP sel – inhibits human caspase-3 in SENP selectivity test; purified caspase-3, Z-DEVD-aminoluciferin luminescence, 60 min; shares compounds with SENP7 block; inhibition, % at 12.5 µM; 6,200 tested, 60% active;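 active = mean inhibition above about 50%, limit read from the data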
Target sequence (P42574 28-227 limits assumed): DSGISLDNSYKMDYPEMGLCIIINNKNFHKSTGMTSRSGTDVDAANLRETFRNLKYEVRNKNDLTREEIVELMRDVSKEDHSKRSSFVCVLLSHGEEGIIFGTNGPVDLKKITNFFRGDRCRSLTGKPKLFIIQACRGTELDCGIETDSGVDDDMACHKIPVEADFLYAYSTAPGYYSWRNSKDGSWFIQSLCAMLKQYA
SENP luc ctr – counter-screen for SENP inhibitors: luminescence interference; inhibition, % at 12.5 µM; 6,200 tested, 39% active; shares compounds with SENP7 block; Pre-incubated SENP8/Z-RLRGG-aminoluciferin, luciferase luminescence interference;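 active = mean inhibition above about 50% when retested at one dose, limit read from the data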
Hits are given with their value; n = inactive; x = no result shown. Shown are actives, neighbours in structure and some others; about 3% of the full set was active somewhere.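 The calls were made as follows, unless noted: active = mean inhibition above about 50% in the one-dose retest (limit read from the data); inactive = the rest.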

SMILES	SENP6 inh	SENP8 block-1	SENP8 block-2	SENP7 block	PPC-1+TRAIL kill	TRAIL sens C8	SENP8 confirm	SENP6 confirm	SENP7 conf	Casp3 SENP sel	SENP luc ctr
Cn1c(=O)[nH]c(=O)c2c1nc(N1CCCCC1)n2CC(O)COc1ccc([N+](=O)[O-])cc1 (stereo not drawn)	n	n	n	n	x	n	x	x	x	x	x
Cc1nn(CC(=O)Nc2ccc3c(c2)CCC3)c(C)c1[N+](=O)[O-]	n	n	n	n	x	n	x	x	x	x	x
N#Cc1c(NC(=O)c2ccc([N+](=O)[O-])o2)sc2c1CCC2	80.0	n	n	n	x	n	58.5	79.4	79.3	75.7	n
CCS(=O)(=O)c1nc(S(=O)(=O)c2ccc(C)cc2)c(NCCCN2CCOCC2)s1	n	n	n	n	x	n	x	x	x	x	x
O=C(c1ccco1)N1CCN(CCCCN2C(=O)c3ccccc3C2=O)CC1	n	n	n	n	n	n	x	x	x	x	x
COC(=O)c1[nH]c2cccc(Cl)c2c1NC(=O)CN1CCCCC1C (stereo not drawn)	n	n	n	n	n	n	x	x	x	x	x
COc1cc(NC(=O)CCNS(=O)(=O)c2ccc3c(c2)CCC(=O)N3)cc(OC)c1	n	n	n	n	n	n	x	x	x	x	x
COc1ccc(CNC(=O)CN2C(=O)CSc3ccc(S(=O)(=O)N4CCOCC4)cc32)c(OC)c1	n	n	n	n	x	n	x	x	x	x	x
CCN(c1ccccc1)S(=O)(=O)c1ccc(C(=O)Nc2ccncc2)cc1	n	n	n	n	x	n	x	x	x	x	x
Brc1ccc(-c2cnc(-c3cccs3)o2)cc1	69	n	n	62	n	n	56	67	86	n	n
O=[N+]([O-])c1ccccc1N/N=C/c1cccc(O)c1O	91.5	87.9	55.2	98.4	n	n	n	n	n	n	n
O=C(CCCN1C(=O)/C(=C\c2ccccc2)SC1=S)Nc1cccc(C(=O)O)c1	63	n	n	n	x	n	n	n	n	n	n
O=C(Nc1cccc(O)c1)c1cc(-c2ccccc2Cl)on1	97	93	n	95	x	70	n	94	101	87	94
Cc1ccc(C(=O)c2c(C)oc3c2C(=O)C(=O)c2ccccc2-3)cc1	n	n	105.9	51.0	n	96.5	n	56.6	n	n	n
CC(C)CCOCC(=O)Nc1cccc(C(=O)O)c1	58	n	n	n	n	n	n	n	73	n	62
CCOC(=O)Nc1ccc(C(=O)Oc2ccccc2)c(O)c1	n	n	n	53	n	n	n	n	69	n	n
Cc1nn(CC(=O)Nc2ccc(N3CCOCC3)cc2)c(C)c1Cl	n	n	n	n	x	n	x	x	x	x	x
Nc1nnnn1/N=C/c1ccc(O)cc1	95	89	n	90	n	n	93	93	101	98	85
CC(=O)Nc1ccc2c(c1)C(N1CC3CCC(CC3)C1)c1ccccc1-2 (stereo not drawn)	x	x	n	x	x	n	x	x	x	x	x
CC(=O)c1cccc(NC(=O)CN(C)S(=O)(=O)c2ccc3c(c2)CC(C)N3C(C)=O)c1 (stereo not drawn)	n	n	n	n	x	n	x	x	x	x	x
O=C(Cc1ccccc1)Nc1ccc(N2CCCCC2)cc1	n	54.1	n	64.3	n	n	n	n	76.7	73.4	n
COc1cccc(N=Cc2ccc(O)cc2O)c1	n	n	n	n	n	n	x	x	x	x	x
Cc1nn(C)c(C)c1NC(=O)Nc1ccc(Cl)c(Cl)c1	n	n	n	n	n	n	x	x	x	x	x
O=c1c2c3c(sc2nc2n1CCCCC2)CCCCC3	n	n	n	n	n	n	x	x	x	x	x
COc1ccc(-c2nc3cc(NC(=O)c4ccc5c(c4)OCO5)ccc3o2)cc1	n	n	n	n	n	n	x	x	x	x	x
SMILES	SENP6 inh	SENP8 block-1	SENP8 block-2	SENP7 block	PPC-1+TRAIL kill	TRAIL sens C8	SENP8 confirm	SENP6 confirm	SENP7 conf	Casp3 SENP sel	SENP luc ctr
O=C(Nc1nnc(-c2ccco2)s1)C1CC1	n	n	n	n	n	n	x	x	x	x	x
O=C(O)Cc1ccc2sc(-c3ccccc3)nc2c1	98.9	92.5	n	90.7	n	n	96.4	97.0	100.8	97.3	96.0
COc1ccc(/C=C2\CCC(C3CCCC3)C2=O)cc1OC (stereo not drawn)	n	n	n	n	x	n	x	x	x	x	x
CCc1cccc(CC)c1C(OC(C)=O)c1cccnc1 (stereo not drawn)	n	55	n	n	x	n	n	n	n	n	n
O=C(Nc1ccc(N2CCCC2=O)cc1)c1cccc(F)c1	81.1	72.0	n	88.9	n	n	n	n	61.6	69.9	n
O=C(Nc1ccc(F)cc1F)c1ccc(-n2cccn2)nc1	n	n	n	n	n	n	x	x	x	x	x
CCOc1ccc(NC(=O)Nc2ccon2)cc1	55	n	n	54	x	n	n	n	67	74	n
CN(C)c1ccc(N=Nc2ccccc2Br)cc1	95.6	92.9	n	98.8	x	55.2	86.9	94.2	91.4	89.9	56.7
CC(C)(C)OC(=O)[C@H](Cc1ccccc1)NC(=O)c1nc[nH]c1C(=O)N[C@@H](Cc1ccccc1)C(=O)OC(C)(C)C	n	n	n	n	n	n	x	x	x	x	x
Cc1cc(C(=O)COC(=O)c2ccc(O)cc2)c(C)n1CC1CCCO1 (stereo not drawn)	54	n	n	n	n	n	54	n	83	67	n
O=C1CC(/C=C/c2ccc(Cl)cc2)=Nc2ccccc2N1	n	n	n	n	n	n	x	x	x	x	x
COC(=O)c1cc(NC(=O)/C=C/c2ccc3c(c2)OCO3)cc(C(=O)OC)c1	n	n	n	n	n	n	x	x	x	x	x
Cc1c(C)c2ccc(OCC(=O)Nc3ccccn3)cc2oc1=O	63.7	n	n	95.5	x	n	n	n	n	n	n
O=C(Nc1cccc([N+](=O)[O-])c1)c1ccncc1	n	n	n	n	n	n	x	x	x	x	x
Cc1noc(N)c1C(=O)Nc1ccc(C(C)(C)C)cc1	n	68.6	n	85.5	n	55.6	n	80.3	96.3	80.4	79.9
C=CCn1c(/N=C/c2ccc(N(C)C)cc2)nc2ccccc21	77	71	n	n	n	n	81	78	94	75	85
OC[C@@H]1CN(Cc2cccnc2)C[C@H](n2cnc3c(N4CCCC4)ncnc32)O1	x	x	n	x	x	n	x	x	x	x	x
COc1cccc(-c2noc(-c3cccs3)n2)c1	92	88	n	94	n	n	n	95	102	88	85
CCc1c(C)[nH]n(-c2nc(-c3ccccc3)cs2)c1=O	n	n	n	n	n	n	x	x	x	x	x
Cc1ccsc1C=Nc1ccc(O)cc1	68	n	97	n	n	n	n	n	n	n	n
O=C(NCc1cc(Cl)cc(Cl)c1)c1csc(COCCO)n1	x	x	n	x	x	n	x	x	x	x	x
